In PubChem BioAssay (Tox21):
Inconclusive results are not listed. A call without a number means that no potency is given here. Calls of active or inactive are those of the source. Calls come from the whole dose curve; as a rule, active = well fitted cell-killing curve with a large enough effect in the repeat runs; inconclusive = weak or mixed curves, or effect the other way; inactive = flat fitted curve, though single readings scatter.

experiment: qHTS assay to identify small molecule antagonists of the androgen receptor (AR) signaling pathway using the MDA cell line in the presence of 0.5 nM R1881 - cell viability counter screen (AID 1259242); conditions: MDA-kb2 viability, CellTiter-Fluor protease fluorescence, 16 h; series mostly up to 92.4 µM; note: nearly all actives have a fitted effect of over 45% in size
Excerpt: U.S. Tox21 Program National Center for Advancing Translational Sciences [NCATS] NIH Chemical Genomics Center [NCGC] U.S. Environmental Protection Agency [EPA] National Institutes of Environmental Health Sciences [NIEHS] National Toxicology Program [NTP] U.S. Food and Drug Administration [FDA] Tox21 Assay Overview: Androgen receptor (AR) is an important member of the nuclear receptor family. Its signaling plays a critical role in AR-dependent prostate cancer and other androgen related diseases. Considerable attention has been given in the past decades to develop methods to study and screen for the environmental chemicals that have the potential to interfere with metabolic homeostasis, reproduction, developmental and behavioral functions. Therefore AR binding assay for screening androgen antagonists can be used to identify potential endocrine disruptors. MDA-kb2 cells (from ATCC, deposited by Wilson et al.) were used to screen for AR inhibitors against Tox21 compound libraries. These cells are human breast carcinoma cells that were stably transfected with a luciferase reporter gene under control of the MMTV promoter that contains response elements for both androgen receptor (AR) and glucocorticoid receptor (GR). The current screening for identification of AR inhibitors against Tox21 libraries used lower concentration of (0.5 nM) R1881 as a stimulator. The cytotoxicity of the Tox21 compound libraries against MDA-kb2 cell line was tested by measuring live-cell protease activity using CellTiter-Fluor assay in the same wells.
Tox21 Assay Protocol Summary: MDA-kb2 cells (cells cultured without CO2) were dispensed at 3,000 cells/well in 4 uL of culture medium into white wall/solid-bottom 1536-well plates (Corning Life Sciences, Corning, NY) using a Multidrop Combi (ThermoFisher Scientific, Waltham, MA) dispenser. After the assay plates were incubated at a 37C and 0% CO2 for 5 hr, 23 nL of compounds dissolved in DMSO, positive controls or DMSO only was transferred to the assay plate by a Pintool station (Kalypsys, San Diego, CA). The transfer of compounds was followed by the addition of 1 uL of 0.5 nM (final concentration) agonist (R1881)/culture medium using a Flying Reagent Dispenser (FRD, Aurora Discovery, San Diego, CA). The plates were incubated at 37C and 0% CO2 for 16 hr. For cytotoxicity assay, 1 uL of CellTiter-Fluor reagent (Promega Corporation, Madison, WI) was added to each well using the FRD and after 30 min incubation at 37C and 0% CO2, The fluorescence intensity was measured using ViewLux plate reader (PerkinElmer, Shelton, CT).
Potency is the fitted concentration of half-maximal effect.

Row | SMILES | Potency
1 | O=C(O)CNc1ccccc1 | inactive
2 | CCn1nc(Cc2ccccc2)cc1C1CCN(C[C@H]2C[C@H](N(C)[C@@H](C(=O)O)C(C)C)C[C@@H]2c2cccc(F)c2)CC1 | inactive
3 | CC(C)(C)c1ccc(CCC=O)cc1 | inactive
4 | Cc1ccc2ccccc2c1[N+](=O)[O-] | inactive
5 | Cc1cccc(C)c1NC(=O)CN1CCCC1 | inactive
6 | CCCOC(C)=O | inactive
7 | CCCCCCCCCCCCCCCCC(=O)O | inactive
8 | Nc1ccc(F)cc1F | inactive
9 | CCCCCCCCCCCCSCCOCCO | inactive
10 | CCCCCCCCCCCCN1CCOCC1 | inactive
11 | Nc1ccccc1Nc1ccccc1 | inactive
12 | CCC(C)C1N=C(C)C(C)S1 (stereo not given) | inactive
13 | CCOc1ccc2c(c1)C(C)CC(C)(C)N2 (stereo not given) | inactive
14 | CCCCC(CC)COCCC#N (stereo not given) | inactive
15 | O=C(C1CCCCC1)N1CC(=O)N2CCCc3ccccc3C2C1 (stereo not given) | inactive
16 | COc1ccc(/C=C/S(=O)(=O)NC(=O)c2ccc(C)cc2Cl)cc1 | inactive
17 | O=C(Cl)c1ccc(F)c(Cl)c1 | inactive
18 | O=C1C=CCCC1 | inactive
19 | COc1ccc(/C(C)=C/C(=O)O)c(OC)c1 | inactive
20 | O=C1c2ccccc2C(=O)C1c1ccc2cc(S(=O)(=O)O)cc(S(=O)(=O)O)c2n1 | 58.9 µM (active)

Row | SMILES | Potency
21 | CC(C)(C)N | inactive
22 | CCCCOc1ccc(N)cc1 | inactive
23 | O=C(O)COCC(=O)O | inactive
24 | CCOC(OCC)OCC | inactive
25 | Sc1nc(S)nc(S)n1 | inactive
26 | CCCCCCCCOCCCN | inactive
27 | O=S(=O)(O)c1cc(Cl)c(Cl)cc1Cl | inactive
28 | CC(C(=O)O)c1ccc(/C=C2\CCCCC2=O)cc1 (stereo not given) | inactive
29 | Cc1ccc(NC=O)c(C)c1 | inactive
30 | CCCCOC(=O)CC#N | inactive
31 | Cc1c(N=C=O)cccc1N=C=O | inactive
32 | CCC(C(=O)O)c1ccc(N2Cc3ccccc3C2=O)cc1 (stereo not given) | inactive
33 | C=C(C)C(=O)OCCCCCCCCCCOC(=O)C(=C)C | inactive
34 | CCC(=O)O[C@@H]1C[C@H]2CC[C@]1(C)C2(C)C | inactive
35 | CCCC1CCOC(C)S1 (stereo not given) | inactive
36 | C=C[Si]1(C)O[Si](C)(C=C)O[Si](C)(C=C)O[Si](C)(C=C)O1 (stereo not given) | inactive
37 | C=CC(=O)OCCCCCCCCCC | inactive
38 | c1ccc(CCNc2nc(-c3ccccc3)cs2)cc1 | inactive
39 | CCC1=C(C)CN(C(=O)NCCc2ccc(S(=O)(=O)NC(=O)NC3CCC(C)CC3)cc2)C1=O (stereo not given) | inactive
40 | CCCC(=O)OCCC(C)C | inactive
